Pol beta inh: DNA polymerase beta (human) inhibition; Pol beta primer extension/strand displacement, fluorescence kinetic; Potency, µM (titrated, usually from 114 µM), for the others: top-dose activity change, negative = inhibition, actives largely listed as inhibitors; 1.3% of 340,000 active; note: potency is the fitted concentration of half-maximal effect; % is set by controls: 0 for no effect and ±100 for the full control effect
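Pol beta (10 nM) and compounds were preincubated 15 min at room temperature, then 50 nM substrate (final) started primer extension/strand displacement. Reads were taken at 0 and 10 min; concentration-response data were fitted to a four-parameter Hill equation.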
Pol kappa inh-1: blocks human DNA polymerase kappa activity; purified Pol kappa, fluorescent DNA synthesis assay, 10 min; Potency, µM (top dose mostly 107 µM), without a hit: at the top dose activity, negative = inhibition, hits mostly inhibitors; Q9UBT6; 0.53% of 400,000 active; note: potency is the fitted concentration of half-maximal effect; % is set by controls: 0 for no effect and ±100 for the full control effect
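Enzyme at 10 nM met test compounds for 15 min at room temperature. Substrate addition (50 nM final) began the reaction, which was monitored by fluorescence at 0 and 10 min.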
12-LOX inh: inhibitors of human 12S-lipoxygenase ALOX12. P18054. purified 12hLO, xylenol orange hydroperoxide absorbance. Potency, µM (series often up to 108 µM), for inactives: top-dose activity change, negative = inhibition, most hits filed as inhibitors. 1.1% of 580,000 active. AID 1671190; note: potency is the fitted concentration of half-maximal effect; % is set by controls: 0 for no effect and ±100 for the full control effect
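Purified human 12hLO (150 nM final) in 25 mM Hepes, 0.01% Triton X-100, pH 7.0 was preincubated 15 min at room temperature with compound. Then 40 uM arachidonic acid was added, 30 min. Hydroperoxide was read by Fe-XO absorbance ratio 573/405 nm.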
Pol iota inh: DNA polymerase iota (human) inhibition | Potency, µM (titrated, usually from 115 µM), for inactives: at the top dose activity, negative = inhibition, usual class: inhibitors | Pol iota fluorescent replication assay, 10 min | 1% of 390,000 active; note: potency is the fitted concentration of half-maximal effect
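Fluorescent replication assay read twice, at 0 min and 10 min after adding 50 nM (final) substrate. Enzyme (10 nM) and compounds were first incubated 15 min at room temperature; enzyme-free buffer wells were negative controls.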
PI5P4Ka inh: inhibitors of human PI5P4K alpha | max response, % | AID 652105 | 1.2% of 330,000 active | PI5P4Kalpha enzyme, ADP-Glo luminescence, 60 min; hits give low values; active = max response of -50% or lower; inconclusive = between -30% and -50%; inactive = -30% or higher; note: value at the top dose of about 77 µM; % is set by controls: 0 for no effect and ±100 for the full control effect
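Single end-point luminescence (ADP-Glo) quantified ADP from PI5P4Kalpha turnover; ATP 5 microM final, 1 h at RT, 0.1% CHAPS and 0.28 mM EGTA in HEPES pH 7.4.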
Pol eta inh-1: DNA polymerase eta (human) inhibition; Q9Y253; recombinant Pol eta, fluorescent DNA replication assay; Potency, µM (titrated, usually from 114 µM), without a hit: at the highest dose activity change, negative = inhibition, hits mostly inhibitors; 1.2% of 390,000 active; AID 588591; note: potency is the fitted concentration of half-maximal effect; % is set by controls: 0 for no effect and ±100 for the full control effect
Target sequence (Q9Y253 whole entry, looked up): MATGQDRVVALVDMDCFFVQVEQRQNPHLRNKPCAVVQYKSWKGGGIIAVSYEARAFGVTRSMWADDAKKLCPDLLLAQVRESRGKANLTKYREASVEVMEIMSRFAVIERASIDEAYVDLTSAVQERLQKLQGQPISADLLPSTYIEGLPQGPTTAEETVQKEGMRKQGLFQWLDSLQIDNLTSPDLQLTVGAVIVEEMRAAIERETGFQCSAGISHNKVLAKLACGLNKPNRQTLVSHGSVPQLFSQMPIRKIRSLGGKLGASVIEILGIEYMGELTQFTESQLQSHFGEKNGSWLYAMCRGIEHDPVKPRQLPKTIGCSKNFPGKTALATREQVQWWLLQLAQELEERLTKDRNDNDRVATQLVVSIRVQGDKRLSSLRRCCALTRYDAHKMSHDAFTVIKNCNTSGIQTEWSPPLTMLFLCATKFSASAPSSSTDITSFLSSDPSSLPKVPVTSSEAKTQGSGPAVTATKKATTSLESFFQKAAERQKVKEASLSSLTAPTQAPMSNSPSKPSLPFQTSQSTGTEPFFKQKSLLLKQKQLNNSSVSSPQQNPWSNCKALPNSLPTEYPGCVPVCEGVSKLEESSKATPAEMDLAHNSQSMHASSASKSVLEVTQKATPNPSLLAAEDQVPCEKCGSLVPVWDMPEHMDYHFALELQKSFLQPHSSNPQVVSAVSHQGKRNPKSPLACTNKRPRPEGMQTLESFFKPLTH
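Fluorescent replication assay: 50 nM final substrate added after a 15 min room-temperature compound preincubation with 10 nM enzyme. Signal taken at 0 min and again at 10 min.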
GALK confirm: confirmation of human galactokinase (GALK) inhibitors; shares compounds with Pol eta inh-1; purified GALK, Kinase-Glo ATP depletion luminescence; Potency, µM (doses to about 115 µM), without a hit: at the top dose activity, negative = inhibition, actives largely listed as inhibitors; 70% of 150 active
GALK redox cs: generates H2O2 by redox cycling, flagging GALK artifacts. AID 2035. 40% of 150 active. Phenol red-HRP H2O2 redox cycling, absorbance 600 nm. Potency, µM (series often up to 115 µM), inactives show at the top dose activity change, negative = H2O2 signal, most hits filed as inhibitors. shares compounds with Pol eta inh-1
HEK293 tox: counter-screen for GALK inhibitors: HEK293 cell cytotoxicity; Potency, µM (top dose mostly 46.1 µM), inactives show at the highest dose activity change, negative = cytotoxicity, usual class: inhibitors; HEK-293 viability, ATP luminescence (CellTiter-Glo), 24/48 h; 10% of 170 active; AID 2547; shares compounds with Pol eta inh-1; note: potency is the fitted concentration of half-maximal effect; % is set by controls: 0 for no effect and ±100 for the full control effect
Pol kappa inh-2: Pol kappa (human) inhibition, cherry-pick confirmation | AID 720501 | Potency, µM, actives largely listed as inhibitors | purified Pol-kappa, fluorescent strand-displacement substrate | shares compounds with Pol eta inh-1 | 76% of 920 active; note: potency is the fitted concentration of half-maximal effect
Pol eta inh-2: confirmation of human DNA polymerase eta inhibitors; shares compounds with Pol eta inh-1; Potency, µM, most hits filed as inhibitors; Pol eta primer extension, TAMRA/BHQ fluorescence, 10 min; 64% of 2,600 active; note: potency is the fitted concentration of half-maximal effect
* hit, by the source's call; ? = inconclusive; . = no result given; [ ] = remark or other dose. An excerpt weighted towards active compounds, which were near 2.9% of everything screened. Unless noted, calls come from the whole dose curve; as a rule, active = well fitted curve in the direction sought with a large enough effect; inconclusive = small, poorly fitted or top-dose-only effect, or another doubt; inactive = no such curve, though single readings can be large; an effect the other way counts as inactive or inconclusive.

SMILES	Pol beta inh	Pol kappa inh-1	12-LOX inh	Pol iota inh	PI5P4Ka inh	Pol eta inh-1	Pol eta inh-2	others
NCCCC[C@@H](C(=O)NCCCCCCCCCCC(=O)N1CCNCC1)n1cc(CCO)nn1	.	-9%	?	-22%	-11	1%	.
C=CC1=C(C(=O)O)N2C(=O)[C@@H](NC(=O)/C(=N\O)c3csc(N)n3)[C@H]2SC1 (stereo in doubt)	.	?	-1%	?	?	?	?
CO[C@@]1(NC(=O)C2SC(=C(C(N)=O)C(=O)O)S2)C(=O)N2C(C(=O)O)=C(CSc3nnnn3C)CS[C@@H]21 (some centres undefined)	.	45µM*	?	11µM*	-3	-2%	30*
COc1cc(B(O)O)ccc1Cl	.	.	13%	.	.	.	.
COc1cc(NC(=O)COC(=O)c2cccc(S(=O)(=O)N3CCc4ccccc43)c2)cc(OC)c1	.	.	10%	.	.	.	.
COc1cc(/C=N/Nc2ccccc2[N+](=O)[O-])ccc1OC(=O)c1ccccc1F	5%	-3%	-13%	42%	1	-11%	.
O=C(Cc1nnc(NC(=O)c2ccccc2)s1)N/N=C\c1ccc(O)c(O)c1	7.1µM*	3.2µM*	?	2.2µM*	-75*	3.2µM*	38*	Pol kappa inh-2=9.5*
O=C1CCCC2=C1C1(CCC1)N=C(Nc1nc3ccccc3o1)N2	.	.	.	.	.	.	.	HEK293 tox=-1%
Cc1cccc(/C=C(\C(=O)O)c2ccc(S(=O)(=O)N3CCCC3)s2)c1	.	?	?	?	-25	13µM*	?	Pol kappa inh-2=34*
CCOC(=O)COc1ccc(C(=O)c2ccccc2)c(O)c1	12%	3%	?	?	15	-12%	.
CC1(CC(=O)N/N=C/c2cc([N+](=O)[O-])c(O)cc2O)OCCO1	4.5µM*	?	-24%	?	-64*	22µM*	?
COc1cc(C2Nc3cccc4cccc(c34)N2)ccc1O	-25%	-16%	?	119%	-27	?	.
O=C1CCCC2=C1C1(CCCC1)N=C(Nc1nc3ccccc3o1)N2	1%	.	-7%	.	.	.	.	HEK293 tox=-1%
COc1cc(O)cc2cc3c(c(O)c12)C(=O)CC(C)(O)O3 (centres undefined)	50µM*	?	-18%	?	?	45µM*	?
O=c1nc2s/c(=C\c3ccc(-c4ccccc4[N+](=O)[O-])o3)c(=O)n2nc1-c1ccccc1	5µM*	-3%	11µM*	7%	?	?	76*
COc1ccccc1NC(=S)NC(=O)/C=C/c1ccco1	45µM*	?	40µM*	?	?	20µM*	?
O=C(O)c1ccc(N/N=C/C2=C(N3CCOCC3)C(=C\c3ccccc3)/CC2)cc1	?	32µM*	-56%	?	-3	50µM*	?
CN(C)C(=O)CN1CCN(Cc2ncc(-c3ccccc3)o2)CC1	.	.	-15%	.	.	.	.
O=c1c(O)cc(C2Oc3cc(O)cc(O)c3CC2O)cc2c(C3Oc4cc(O)cc(O)c4CC3O)cc(O)c(O)c12 (centres undefined)	.	0.71µM*	.	.	.	.	.	GALK confirm=5.3µM*;GALK redox cs=5.3µM*;HEK293 tox=-2%
CC1(C)CC(=O)C2=C(C1)NC(Nc1nc3ccccc3o1)=NC2c1cccc(O)c1 (centres undefined)	.	-6%	.	23%	.	.	.	HEK293 tox=?
COc1cc(/C=N/Nc2ccccc2[N+](=O)[O-])cc(OC)c1O	2%	5%	-22%	60%	6	-10%	.
Cc1ccccc1NC(=O)c1ccc2c(Cl)c3c(nc2c1)CCC3	.	.	-10%	.	.	.	.
O=c1[nH]c(/C=C/c2ccccc2F)nc2ccccc12	?	4%	0%	44%	2	?	.
COc1cc(C(CC(=O)N2CCCC2)c2c(OC)cc(OC)c3ccc(=O)oc23)cc(OC)c1OC (centres undefined)	?	?	-6%	?	1	32µM*	85*
CC(=O)C(=Cc1ccc(C(=O)O)cc1)C(C)=O	?	?	-30%	?	-6	40µM*	?
SMILES	Pol beta inh	Pol kappa inh-1	12-LOX inh	Pol iota inh	PI5P4Ka inh	Pol eta inh-1	Pol eta inh-2	others
Cc1ccc(OCC(=O)Nc2c(C)ccc3nsnc23)cc1C	.	.	-1%	.	.	.	.
O=C(NN=C(C1CC1)C1CC1)c1cccc([N+](=O)[O-])c1	.	.	2%	.	.	.	.
CNC(=O)NC(=O)CSc1nnc(-c2ccccc2Cl)n1-c1cccc(C(F)(F)F)c1	.	.	-8%	.	.	.	.
O=C(O)c1cn[nH]c1-c1cccc([N+](=O)[O-])c1	-15%	?	-6%	25µM*	-24	20µM*	67*
CC1(C)CC[C@]2(C(=O)O)CC[C@]3(C)C(=CC[C@@H]4[C@@]5(C)CC[C@H](O[C@@H]6O[C@H](C(=O)O)[C@@H](O)[C@H](O[C@@H]7OC[C@H](O)[C@H](O)[C@H]7O)[C@H]6O)C(C)(C)[C@@H]5CC[C@]43C)[C@@H]2C1	.	?	-24%	?	-65*	50µM*	.	Pol kappa inh-2=?
NS(=O)(=O)c1ccc(NC(=S)NC(=O)/C=C/c2ccco2)cc1	?	?	-23%	?	-22	32µM*	?	Pol kappa inh-2=38*
c1ccc(Cc2nn3c(C4COc5ccccc5O4)nnc3s2)cc1 (centres undefined)	-9%	-3%	-5%	-16%	.	-8%	.
O=C(O)c1ccc(N/N=C/c2cc3ccccc3nc2Cl)cc1	-28%	-24%	-19%	10%	-9	45µM*	?
O=C(C1Cc2ccccc2CN1C(=O)c1ccccc1)N1CCN(c2ccccc2)CC1 (centres undefined)	32µM*	?	-16%	?	-24	79µM*	76*	Pol kappa inh-2=?
CCOC(=O)/C=C(\C)Sc1cc(O)c2ccccc2c1O	35µM*	11%	?	?	?	28µM*	.	GALK confirm=30µM*;GALK redox cs=19µM*;HEK293 tox=?
O=S1(=O)N=C(SCCO)c2ccccc21	24%	-6%	?	-10%	-15	-1%	.
